The nature of this assay: T. brucei methionyl-tRNA synthetase enzyme inhibition – biochemical, radioactivity, round 1, late-stage follow-up (AID 743060). Particulars: purified enzyme, radiolabel aminoacylation, scintillation, 2 h; at 1 µM; stronger effect = higher value.
By inhibition is commonly meant the change of the read-out against control, counted positive when it falls. Regarding `CCO[C@@H]1OC(C(=O)NCc2nc3ccccc3[nH]2)=C[C@H](c2ccc(Br)cc2)[C@H]1CCCO`, the inhibition worked out at 6.72%. On to `O=C(NCc1nc2ccccc2[nH]1)C1=C[C@@H](c2ccccc2)C[C@@H](OCc2ccc(CO)cc2)O1`, for which the inhibition turned out to be 44.6%. Regarding `O=C(NNC(=O)c1cc(-c2ccc(Cl)c(Cl)c2)nc2ccccc12)Nc1ccccc1`, the inhibition amounted to 59.7%. As to `Cc1cccc2[nH]c(C3CCCN(C(=O)c4cccc5cccnc45)C3)nc12` (centres undefined), the inhibition was -3.03%. `Cc1cccc(NC(=O)C2CC(=O)n3c(nc4ccccc43)N2)c1` (centres undefined): the inhibition worked out at 3%.

In the case of `Clc1ccc(-c2nnc(SCc3nc4ccccc4[nH]3)o2)c(Cl)c1`, the inhibition came out at 75.3%.

With `O=C(C[C@H]1C(=O)N(Cc2ccccc2)C[C@@H]1c1ccc(Br)cc1)Nc1ccc(Br)cc1`, the inhibition was found to be 55.7%. For `COc1cccc(NC(=O)CSc2nnc3c(n2)[nH]c2ccc(C)cc23)c1`, the inhibition worked out at 97.7%. For `CCN(CC)C(=O)C(=O)c1cn(CC(=O)N(CC)c2ccccc2)c2ccccc12`, the inhibition is -3.75%. Next, `CC(C)OCCCN1CC(=O)N2C(c3cccc([N+](=O)[O-])c3)c3[nH]c4ccccc4c3C[C@H]2C1=O` (some centres undefined): 50%; `O=C1[C@@H]2Cc3c([nH]c4ccccc34)C(c3cccc([N+](=O)[O-])c3)N2C(=O)CN1CCCO` (some centres undefined): 63.2%; `CC(C)(C)[C@@H]1C=C(C(=O)NCc2nc3ccccc3[nH]2)O[C@H](OCc2ccc(CO)cc2)C1`: 30.8%.

On to `O=C(NCc1nc2ccccc2[nH]1)C1=C[C@H](c2ccc3c(c2)OCO3)C[C@H](OCCCCO)O1`, for which the inhibition came out at 5.68%. Next, `COc1ccc(OCC(O)CNC(=O)Nc2ccc(Cl)cc2)cc1` (centres undefined): 28.9%; `Oc1c(Cl)cc(Cl)cc1CNc1nc2ccccc2[nH]1`: 88.3%. In the case of `CC1Cc2ccccc2N1C(=O)Cn1cc(C(=O)C(=O)N2CCOCC2)c2ccccc21` (centres undefined), the inhibition was -6.83%. Next, `O=C(Cn1cc(C(=O)C2CC2)c2ccccc21)Nc1cccc(C(F)(F)F)c1`: 3.65%; `O=C(NNC(=O)c1ccc(-n2cncn2)c([N+](=O)[O-])c1)c1ccc(Cl)cc1`: 7.36%. On to `O=C(NCc1nc2ccccc2[nH]1)C1=C[C@@H](c2csc3ccccc23)C[C@@H](OCCCCO)O1`, for which the inhibition was 20.6%. Next, `CC(=O)N(CCc1ccccc1)C1CC(=O)N(c2ccc(Cl)cc2)C1=O` (centres undefined): -16.2%; `CN1CC(=O)N2C(c3cccc([N+](=O)[O-])c3)c3[nH]c4ccccc4c3C[C@H]2C1=O` (some centres undefined): 57.7%; `O=C(NCc1nc2ccccc2[nH]1)C1=C[C@H](c2ccccc2)C[C@H](OCc2ccc(CO)cc2)O1`: 7.32%. Regarding `O=C(NCCc1nc2ccccc2[nH]1)c1ccc(Cl)c(Cl)c1`, the inhibition came out at 74.6%. For the compound `COCCc1nc2ccc(C(=O)NCCc3nc4ccc(OC)cc4[nH]3)cc2o1`, the inhibition was -1.44%.

Consider `CCC(=O)c1cn(CC(=O)Nc2cccc(C(F)(F)F)c2)c2ccccc12`, for which the inhibition was -3.8%. Take `O=C(Cn1cc(C(=O)c2ccco2)c2ccccc21)Nc1cccc(C(F)(F)F)c1`: the inhibition worked out at 45.2%. `O=C(NCc1nc2ccccc2[nH]1)C1=C[C@@H](c2ccc3c(c2)OCO3)C[C@@H](OCCCCO)O1`: the inhibition was 50.4%. Turning to `CC(=O)c1cn(CC(=O)Nc2cccc(C(F)(F)F)c2)c2ccccc12`, the inhibition is 20.1%. The same measure for `COc1ccc(NC(=O)CSc2nnc3c4cc(C)ccc4n(C)c3n2)cc1`: -3.06%; for `O=C1CC(NCCc2ccccc2)C(=O)N1c1ccc(Br)cc1` (centres undefined): -6.51%. As to `CCCCn1c(CCNC(=O)c2ccc(F)cc2)nc2ccccc21`, the inhibition came to 4.87%. Turning to `CCN(C(=O)Cn1cc(C(=O)C(=O)N2CCOCC2)c2ccccc21)c1ccccc1`, the inhibition is -19.2%. Next, `COc1ccc2[nH]c3nc(SCC(=O)Nc4ccc5c(c4)OCO5)nnc3c2c1`: 63.4%. Consider `O=C(CC=NOCc1ccc([N+](=O)[O-])cc1)Nc1ccc(Br)cc1`, for which the inhibition was 32.2%.

The values are drawn from PubChem BioAssay AID743060 (The Scripps Research Institute Molecular Screening Center, 2013).
